The supplement of paper PMC10849652
Of roughly 7,900 targets only a part is listed; those with a hit were picked by preference. About 0.6% of all pairs of compound and target were hits.

What was measured:
Test in all cases: log2 fold change, soluble protein after heating vs DMSO (PISA); higher = thermal stabilisation; K562 cells, 10 uM, 30 min; active = over 0.2 and 3.5 SD of the protein, either way, in both replicates (recomputed)
erlotinib = compound: C#Cc1cccc(Nc2ncnc3cc(OCCOC)c(OCCOC)cc23)c1 [erlotinib]
How it was run: (§1)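 Aliquots of K562 cells (2×10^6 cells/mL) treated with 10 μM compound for 30 min were heated for 3 min over 48°C-58°C. After pooling and extraction in PBS with 0.5% NP-40 at 4°C, soluble protein from a 21,000xg, 90 min spin was quantified by TMTpro 16plex LC-MS/MS with channel sums equalised. Thermal stability is expressed against control samples, from duplicates, as a log2 fold change.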

[1] = compound: C/C(=N\NC(=O)C1=CC(=CC=C1)S(=O)(=O)N2CCOCC2)/C3=C(C=CC(=C3)Cl)O
How it was run: as §1

[2] = compound: C1=CC(=C(C=C1Cl)C2=NC3=NC=CN=C3C(=N2)NC4=CC=NC=C4)F
How it was run: as §1

[3] = compound: C1=CC(=CC=C1C2=NC3=C(N2)C=C(C=C3)C(=O)N)OC4=CC=C(C=C4)Cl
How it was run: as §1

[4] = compound: C1=CC2=C(C=CC(=C2)/C=C\3/C(=O)NC(=NCC4=CC=CS4)S3)N=C1
How it was run: as §1

[5] = compound: C1=CC2=NC=CN=C2C=C1/C=C/3\C(=O)NC(=O)S3
How it was run: as §1

[6] = compound: C1=CC=C(C=C1)C2=NC(=C(N2)C3=CC=NC=C3)C4=CC(=C(C=C4)Cl)O
How it was run: as §1

[7] = compound: C1=CC=C2C(=C1)C3=NNC4=CC=CC(=C43)C2=O
How it was run: as §1

[8] = compound: C1CCN(C1)C(=O)NC2=CC=CC(=C2)NC3=NC=C(C(=N3)NCCC4=CN=CN4)Br
How it was run: as §1

[9] = compound: C1CN(CCC1(CC2=CC=C(C=C2)Cl)N)C3=NC=NC4=C3C=CN4
How it was run: as §1

IRAK-1-4 Inhibitor I = compound: C1COCCN1CCN2C3=CC=CC=C3N=C2NC(=O)C4=CC(=CC=C4)[N+](=O)[O-] [IRAK-1-4 Inhibitor I]
How it was run: as §1

ibrutinib = compound: C=CC(=O)N1CCC[C@@H](n2nc(-c3ccc(Oc4ccccc4)cc3)c3c(N)ncnc32)C1 [ibrutinib]
How it was run: as §1

[10] = compound: CC(=O)c1cnc2ccc(-c3cc(Cl)c(O)c(Cl)c3)nc2c1N[C@H]1CC[C@H](CN(C)C)CC1
How it was run: as §1

ralimetinib = compound: CC(C)(C)Cn1c(N)nc2ccc(-c3[nH]c(C(C)(C)C)nc3-c3ccc(F)cc3)nc21 [ralimetinib]
How it was run: as §1

[11] = compound: CC(C)(O)CC(=O)NCCn1ccc2ncnc(Nc3ccc(Oc4cccc(C(F)(F)F)c4)c(Cl)c3)c21
How it was run: as §1

[12] = compound: CC(C)C1=C2N=C(C=C(N2N=C1)NCC3=CC=CC=C3)NCCCCCCN
How it was run: as §1

[13] = compound: CC(C)C[C@@H](C=O)NC(=O)[C@H](CC(C)C)NC(=O)[C@H](CC(C)C)NC(=O)OCc1ccccc1
How it was run: as §1

pinometostat = compound: CC(C)N(C[C@H]1O[C@@H](n2cnc3c(N)ncnc32)[C@H](O)[C@@H]1O)[C@H]1C[C@@H](CCc2nc3cc(C(C)(C)C)ccc3[nH]2)C1 [pinometostat]
How it was run: as §1

[14] = compound: CC1=C(C(CC(=O)N1)C2=CC=C(C=C2)C(F)(F)F)C(=O)NC3=C(C=C4C(=C3)C=NN4)F
How it was run: as §1

[15] = compound: CC1=C(C2=C(C=C1)C(=O)C3=CC=CC=C3N2CCCN)C
How it was run: as §1

Measured: log2 fold change

ACSL4 (UniProt O60488)
Chain of UniProt O60488 (O60488 whole entry, looked up): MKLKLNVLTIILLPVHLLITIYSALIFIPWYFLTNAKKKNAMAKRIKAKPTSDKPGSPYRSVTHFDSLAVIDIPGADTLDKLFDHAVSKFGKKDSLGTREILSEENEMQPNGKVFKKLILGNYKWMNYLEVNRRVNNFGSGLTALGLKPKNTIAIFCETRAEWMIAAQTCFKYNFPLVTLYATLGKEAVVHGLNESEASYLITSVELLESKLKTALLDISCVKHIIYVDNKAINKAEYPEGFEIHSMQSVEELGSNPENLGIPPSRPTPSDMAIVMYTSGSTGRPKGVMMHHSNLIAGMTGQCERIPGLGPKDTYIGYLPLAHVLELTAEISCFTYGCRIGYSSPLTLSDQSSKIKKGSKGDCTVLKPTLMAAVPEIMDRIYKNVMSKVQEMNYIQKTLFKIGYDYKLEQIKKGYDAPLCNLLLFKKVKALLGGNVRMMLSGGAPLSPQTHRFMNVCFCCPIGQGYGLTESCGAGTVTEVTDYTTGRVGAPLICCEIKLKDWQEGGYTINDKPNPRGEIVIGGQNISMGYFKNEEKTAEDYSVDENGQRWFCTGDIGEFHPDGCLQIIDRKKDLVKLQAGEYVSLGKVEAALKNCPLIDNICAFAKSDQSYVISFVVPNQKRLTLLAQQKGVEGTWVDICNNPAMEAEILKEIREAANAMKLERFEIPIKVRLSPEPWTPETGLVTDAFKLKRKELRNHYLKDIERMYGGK
inactive: erlotinib 0.16 | [1] 0.02 | [2] -0.021 | [4] 0.13 | [5] 0.024 | [6] 0.226 | [8] -0.058 | [9] -0.002 | IRAK-1-4 Inhibitor I -0.067 | ibrutinib 0.001 | [10] 0 | ralimetinib 0.049 | [11] -0.237 | [13] 0.038 | pinometostat 0.098 | [14] 0.019 | [15] 0
active: [3] 0.727 | [7] 0.357 | [12] -0.443

AK6 (UniProt Q9Y3D8)
Chain of UniProt Q9Y3D8 (Q9Y3D8 whole entry, looked up): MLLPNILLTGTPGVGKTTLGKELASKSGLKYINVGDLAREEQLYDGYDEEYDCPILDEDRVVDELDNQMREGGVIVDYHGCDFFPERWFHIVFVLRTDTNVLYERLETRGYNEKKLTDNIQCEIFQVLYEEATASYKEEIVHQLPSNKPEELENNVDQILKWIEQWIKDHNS
inactive: erlotinib 0.105 | [1] 0.108 | [2] 0.007 | [3] -0.157 | [4] 0.194 | [5] 0.025 | [6] 0.046 | [7] -0.027 | [8] -0.041 | [9] -0.085 | IRAK-1-4 Inhibitor I -0.051 | ibrutinib -0.014 | [10] -0.132 | ralimetinib 0.067 | [11] -0.175 | [12] -0.309 | [13] 0.039 | pinometostat 0.078 | [14] 0.061 | [15] 0.138

ATP6V1C1 (UniProt P21283)
inactive: erlotinib -0.103 | [1] 0.02 | [2] -0.135 | [3] -0.021 | [4] -0.011 | [5] 0.046 | [6] -0.244 | [7] 0.045 | [8] -0.067 | [9] -0.227 | IRAK-1-4 Inhibitor I -0.102 | ibrutinib -0.041 | [10] -0.074 | ralimetinib 0.036 | [11] 0.039 | [12] -0.008 | [13] 0.052 | pinometostat 0.068 | [14] 0.032 | [15] -0.037

ALG14 (UniProt Q96F25)
Chain of UniProt Q96F25 (Q96F25 whole entry, looked up): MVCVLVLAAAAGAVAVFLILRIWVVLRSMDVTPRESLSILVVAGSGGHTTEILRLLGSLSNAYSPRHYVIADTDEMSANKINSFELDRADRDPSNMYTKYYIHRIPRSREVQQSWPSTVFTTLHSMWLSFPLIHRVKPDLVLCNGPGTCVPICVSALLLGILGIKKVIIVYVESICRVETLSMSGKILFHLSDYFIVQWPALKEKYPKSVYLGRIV
inactive: erlotinib 0.111 | [1] 0.018 | [2] -0.128 | [3] -0.085 | [4] 0.084 | [5] 0.088 | [6] 0.053 | [7] 0.002 | [8] -0.061 | [9] 0.014 | IRAK-1-4 Inhibitor I 0.007 | ibrutinib 0.104 | [10] -0.157 | ralimetinib -0.12 | [11] -0.115 | [12] -0.098 | [13] 0.093 | pinometostat 0.038 | [14] 0.002 | [15] 0.195

BLOC1S3 (UniProt Q6QNY0)
active: [10] 0.427
inactive: erlotinib 0.027 | [1] -0.009 | [2] 0.04 | [3] -0.003 | [4] 0.093 | [5] 0.012 | [6] 0.031 | [7] -0.052 | [8] -0.032 | [9] 0.052 | IRAK-1-4 Inhibitor I 0.018 | ibrutinib -0.037 | ralimetinib -0.033 | [11] -0.058 | [12] 0.005 | [13] -0.045 | pinometostat -0.041 | [14] -0.01 | [15] 0.076

BYSL (UniProt Q13895)
inactive: erlotinib -0.009 | [1] 0.014 | [2] -0.05 | [3] -0.006 | [4] -0.046 | [5] 0.027 | [6] -0.018 | [7] 0.075 | [8] -0.042 | [9] -0.289 | IRAK-1-4 Inhibitor I -0.115 | ibrutinib -0.054 | [10] 0.043 | ralimetinib 0.051 | [11] -0.11 | [12] -0.109 | [13] 0.092 | pinometostat 0.118 | [14] -0.007
active: [15] -0.495

BCCIP isoform 2 (UniProt Q9P287)
Chain of UniProt Q9P287 (Q9P287 whole entry, looked up): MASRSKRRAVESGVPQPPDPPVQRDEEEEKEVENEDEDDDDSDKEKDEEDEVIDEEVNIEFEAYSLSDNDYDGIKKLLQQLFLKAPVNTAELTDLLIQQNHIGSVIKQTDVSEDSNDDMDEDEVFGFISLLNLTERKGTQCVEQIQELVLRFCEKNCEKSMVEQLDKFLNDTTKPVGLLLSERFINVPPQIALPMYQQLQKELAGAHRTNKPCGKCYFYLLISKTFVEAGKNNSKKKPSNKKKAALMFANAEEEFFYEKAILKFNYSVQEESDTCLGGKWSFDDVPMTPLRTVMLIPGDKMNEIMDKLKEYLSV
inactive: erlotinib -0.1 | [1] 0.023 | [2] 0.027 | [3] 0.026 | [4] -0.025 | [5] 0.003 | [6] 0.012 | [7] -0.007 | [8] -0.002 | [9] 0.066 | IRAK-1-4 Inhibitor I 0.013 | ibrutinib -0.025 | [10] 0.008 | ralimetinib -0.048 | [11] 0.012 | [12] 0.008 | [13] -0.012 | pinometostat 0.029 | [14] -0.012 | [15] 0.077

ATP6V0A1 isoform 3 (UniProt Q93050)
active: [12] -0.463
inactive: erlotinib -0.086 | [1] -0.041 | [2] -0.176 | [3] 0.061 | [4] 0 | [5] -0.008 | [6] -0.232 | [7] 0.052 | [8] -0.066 | [9] -0.195 | IRAK-1-4 Inhibitor I -0.068 | ibrutinib 0 | [10] -0.033 | ralimetinib 0.087 | [11] 0.019 | [13] 0.125 | pinometostat 0.198 | [14] 0.067 | [15] 0.011

AMD1 (UniProt P17707)
active: ralimetinib -0.307
inactive: erlotinib 0.078 | [1] -0.004 | [2] 0.039 | [3] 0.094 | [4] 0.091 | [5] -0.002 | [6] 0.127 | [7] 0.035 | [8] -0.224 | [9] 0.025 | IRAK-1-4 Inhibitor I -0.018 | ibrutinib -0.043 | [10] -0.086 | [11] -0.031 | [12] -0.073 | [13] 0.276 | pinometostat -0.025 | [14] 0.04 | [15] 0.051

BRAP (UniProt Q7Z569)
active: [15] 0.263
inactive: erlotinib 0.114 | [1] 0.09 | [2] 0.022 | [3] 0.012 | [4] 0.001 | [5] 0.032 | [6] 0.172 | [7] -0.023 | [8] -0.07 | [9] -0.059 | IRAK-1-4 Inhibitor I -0.032 | ibrutinib -0.066 | [10] -0.018 | ralimetinib 0.16 | [11] -0.016 | [12] -0.11 | [13] -0.093 | pinometostat 0.033 | [14] 0.026

AGPS (UniProt O00116)
Chain of UniProt O00116 (O00116 whole entry, looked up): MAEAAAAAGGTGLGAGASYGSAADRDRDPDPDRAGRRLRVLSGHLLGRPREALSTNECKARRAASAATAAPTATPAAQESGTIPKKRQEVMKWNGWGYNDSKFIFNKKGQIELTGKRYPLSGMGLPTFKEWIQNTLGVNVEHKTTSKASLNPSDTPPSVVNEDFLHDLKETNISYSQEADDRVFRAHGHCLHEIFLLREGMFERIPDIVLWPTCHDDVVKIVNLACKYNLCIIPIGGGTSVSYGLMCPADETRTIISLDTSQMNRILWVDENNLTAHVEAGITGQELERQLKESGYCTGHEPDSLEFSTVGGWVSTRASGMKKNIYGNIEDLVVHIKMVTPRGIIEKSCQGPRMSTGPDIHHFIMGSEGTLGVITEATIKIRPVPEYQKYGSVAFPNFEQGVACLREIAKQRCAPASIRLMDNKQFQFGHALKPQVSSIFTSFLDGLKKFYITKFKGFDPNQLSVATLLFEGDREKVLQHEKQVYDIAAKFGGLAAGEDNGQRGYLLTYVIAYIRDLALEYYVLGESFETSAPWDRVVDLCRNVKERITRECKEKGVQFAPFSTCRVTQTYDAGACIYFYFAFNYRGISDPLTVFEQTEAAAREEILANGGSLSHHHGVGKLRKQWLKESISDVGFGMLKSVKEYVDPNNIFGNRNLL
active: [3] 0.256
inactive: erlotinib 0.046 | [1] 0.055 | [2] 0.092 | [4] 0.055 | [5] 0.031 | [6] 0.175 | [7] 0.043 | [8] -0.01 | [9] 0.077 | IRAK-1-4 Inhibitor I 0.025 | ibrutinib -0.005 | [10] -0.028 | ralimetinib 0.007 | [11] -0.008 | [12] -0.123 | [13] -0.025 | pinometostat -0.041 | [14] -0.025 | [15] 0.031

ATP1A4 (UniProt Q13733)
Chain of UniProt Q13733 (Q13733 whole entry, looked up): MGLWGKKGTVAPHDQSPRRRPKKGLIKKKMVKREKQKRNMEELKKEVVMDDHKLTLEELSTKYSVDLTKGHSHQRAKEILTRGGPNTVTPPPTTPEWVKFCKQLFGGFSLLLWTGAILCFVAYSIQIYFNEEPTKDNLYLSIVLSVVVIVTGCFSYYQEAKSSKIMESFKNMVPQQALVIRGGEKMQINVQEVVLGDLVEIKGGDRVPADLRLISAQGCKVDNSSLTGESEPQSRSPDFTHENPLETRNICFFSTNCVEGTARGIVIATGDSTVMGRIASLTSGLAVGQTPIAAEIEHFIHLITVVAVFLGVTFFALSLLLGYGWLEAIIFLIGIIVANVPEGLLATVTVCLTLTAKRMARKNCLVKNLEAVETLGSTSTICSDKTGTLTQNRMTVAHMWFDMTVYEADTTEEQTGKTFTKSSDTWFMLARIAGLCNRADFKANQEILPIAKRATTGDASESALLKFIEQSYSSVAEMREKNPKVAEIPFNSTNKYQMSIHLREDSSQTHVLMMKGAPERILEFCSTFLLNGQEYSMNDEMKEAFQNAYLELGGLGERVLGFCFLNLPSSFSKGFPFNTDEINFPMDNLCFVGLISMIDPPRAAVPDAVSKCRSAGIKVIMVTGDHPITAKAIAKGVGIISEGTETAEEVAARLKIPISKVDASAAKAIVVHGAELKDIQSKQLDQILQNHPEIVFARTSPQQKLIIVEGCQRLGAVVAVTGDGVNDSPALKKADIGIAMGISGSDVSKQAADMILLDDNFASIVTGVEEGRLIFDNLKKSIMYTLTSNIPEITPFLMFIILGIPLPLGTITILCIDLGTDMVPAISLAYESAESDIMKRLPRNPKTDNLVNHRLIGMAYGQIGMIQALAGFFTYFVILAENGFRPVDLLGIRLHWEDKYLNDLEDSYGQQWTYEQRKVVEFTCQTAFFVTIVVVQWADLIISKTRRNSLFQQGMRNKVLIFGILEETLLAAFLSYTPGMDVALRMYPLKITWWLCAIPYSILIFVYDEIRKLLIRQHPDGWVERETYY
inactive: erlotinib -0.076 | [1] 0.033 | [2] 0.183 | [3] 0.046 | [4] -0.051 | [5] 0.063 | [6] -0.003 | [7] -0.112 | [8] -0.009 | [9] -0.015 | IRAK-1-4 Inhibitor I 0.002 | ibrutinib -0.013 | [10] 0.032 | ralimetinib -0.025 | [11] -0.025 | [12] 0.121 | [13] -0.033 | pinometostat -0.017 | [14] 0.016 | [15] 0.03

ATP11A (UniProt P98196)
Chain of UniProt P98196 (P98196 whole entry, looked up): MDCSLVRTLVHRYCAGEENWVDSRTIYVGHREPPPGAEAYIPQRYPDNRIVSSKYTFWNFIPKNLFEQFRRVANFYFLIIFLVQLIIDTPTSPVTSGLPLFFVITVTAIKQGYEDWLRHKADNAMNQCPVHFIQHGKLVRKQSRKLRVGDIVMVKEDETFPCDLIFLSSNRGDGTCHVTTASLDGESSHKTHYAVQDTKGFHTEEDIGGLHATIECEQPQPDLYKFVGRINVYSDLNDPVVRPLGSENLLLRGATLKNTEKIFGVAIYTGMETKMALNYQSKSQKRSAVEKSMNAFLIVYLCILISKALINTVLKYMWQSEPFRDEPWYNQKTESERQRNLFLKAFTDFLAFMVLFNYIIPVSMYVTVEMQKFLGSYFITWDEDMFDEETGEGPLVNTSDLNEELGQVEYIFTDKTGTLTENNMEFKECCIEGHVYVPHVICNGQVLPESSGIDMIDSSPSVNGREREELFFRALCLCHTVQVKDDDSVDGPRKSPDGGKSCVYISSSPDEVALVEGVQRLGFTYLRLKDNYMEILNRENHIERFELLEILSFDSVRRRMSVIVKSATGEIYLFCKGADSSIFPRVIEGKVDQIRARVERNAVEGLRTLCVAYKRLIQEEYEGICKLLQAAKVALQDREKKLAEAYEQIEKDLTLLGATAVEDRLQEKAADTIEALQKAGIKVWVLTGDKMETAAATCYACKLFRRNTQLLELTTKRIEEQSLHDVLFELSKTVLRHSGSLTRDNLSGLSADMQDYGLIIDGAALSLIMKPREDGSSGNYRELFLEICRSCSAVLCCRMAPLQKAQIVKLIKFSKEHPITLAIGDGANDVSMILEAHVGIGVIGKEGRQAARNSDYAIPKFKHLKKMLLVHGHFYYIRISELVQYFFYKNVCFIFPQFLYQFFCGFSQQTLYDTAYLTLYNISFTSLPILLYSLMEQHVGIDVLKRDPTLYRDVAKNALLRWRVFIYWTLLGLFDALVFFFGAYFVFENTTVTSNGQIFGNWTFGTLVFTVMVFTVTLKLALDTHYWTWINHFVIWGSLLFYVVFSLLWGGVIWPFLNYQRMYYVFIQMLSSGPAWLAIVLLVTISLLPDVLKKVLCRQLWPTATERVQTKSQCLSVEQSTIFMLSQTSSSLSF
inactive: erlotinib -0.038 | [1] 0.015 | [2] 0.004 | [3] 0.005 | [4] -0.038 | [5] 0.035 | [6] -0.048 | [7] -0.085 | [8] -0.035 | [9] 0.012 | IRAK-1-4 Inhibitor I -0.003 | ibrutinib 0.007 | [10] 0.018 | ralimetinib 0 | [11] -0.026 | [12] 0.073 | [13] 0.052 | pinometostat 0.004 | [14] 0.05 | [15] 0.036

ALDH18A1 (UniProt P54886)
active: [11] -0.497
inactive: erlotinib 0.016 | [1] 0.092 | [2] 0.089 | [3] -0.084 | [4] -0.007 | [5] -0.204 | [6] -0.093 | [7] -0.091 | [8] -0.015 | [9] -0.057 | IRAK-1-4 Inhibitor I 0 | ibrutinib -0.098 | [10] 0 | ralimetinib -0.057 | [12] -0.269 | [13] 0 | pinometostat -0.053 | [14] -0.059 | [15] 0.184

ANP32E (UniProt Q9BTT0)
Chain of UniProt Q9BTT0 (Q9BTT0 whole entry, looked up): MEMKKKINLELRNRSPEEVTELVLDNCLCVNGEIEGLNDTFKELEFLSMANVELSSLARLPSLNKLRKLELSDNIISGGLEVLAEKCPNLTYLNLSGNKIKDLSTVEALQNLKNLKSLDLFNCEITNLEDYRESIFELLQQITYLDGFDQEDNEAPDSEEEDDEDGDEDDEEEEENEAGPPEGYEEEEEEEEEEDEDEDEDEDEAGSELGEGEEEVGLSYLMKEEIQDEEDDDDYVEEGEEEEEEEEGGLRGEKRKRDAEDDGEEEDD
inactive: erlotinib 0.211 | [1] 0.038 | [2] 0.114 | [3] -0.062 | [4] 0.027 | [5] -0.025 | [6] 0 | [7] -0.014 | [8] -0.026 | [9] -0.084 | IRAK-1-4 Inhibitor I 0.016 | ibrutinib 0.019 | [10] -0.128 | ralimetinib -0.035 | [11] -0.067 | [12] -0.181 | [13] -0.036 | pinometostat 0.028 | [14] 0.082 | [15] -0.214

ALDH2 (UniProt P05091)
Chain of UniProt P05091 (P05091 whole entry, looked up): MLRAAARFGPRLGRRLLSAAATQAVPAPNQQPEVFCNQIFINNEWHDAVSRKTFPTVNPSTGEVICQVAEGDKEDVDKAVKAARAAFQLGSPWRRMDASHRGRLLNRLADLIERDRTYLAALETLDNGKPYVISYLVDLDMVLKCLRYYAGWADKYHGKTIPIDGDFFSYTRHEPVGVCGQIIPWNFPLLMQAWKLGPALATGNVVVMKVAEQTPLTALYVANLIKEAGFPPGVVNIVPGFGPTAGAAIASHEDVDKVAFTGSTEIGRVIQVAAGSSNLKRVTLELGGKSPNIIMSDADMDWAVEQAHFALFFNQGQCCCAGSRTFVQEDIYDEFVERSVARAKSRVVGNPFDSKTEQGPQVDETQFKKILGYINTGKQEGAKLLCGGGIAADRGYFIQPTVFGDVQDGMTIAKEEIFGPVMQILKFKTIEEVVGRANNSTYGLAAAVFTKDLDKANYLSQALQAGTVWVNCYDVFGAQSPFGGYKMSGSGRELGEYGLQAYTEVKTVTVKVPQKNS
inactive: erlotinib -0.009 | [1] 0.121 | [2] 0.039 | [3] 0.021 | [4] 0.096 | [5] 0.022 | [6] -0.019 | [7] 0.097 | [8] -0.041 | [9] 0.02 | IRAK-1-4 Inhibitor I 0.005 | ibrutinib 0.002 | [10] -0.005 | ralimetinib -0.086 | [11] -0.037 | [12] 0.018 | [13] -0.032 | pinometostat -0.034 | [14] -0.046 | [15] 0.063
